JMJD2E inh: blocks human JMJD2E demethylase activity; B2RXH2; JMJD2E catalytic domain, FDH-coupled NADH fluorescence (FDH is formaldehyde dehydrogenase); Potency, µM (doses to about 57.1 µM), most hits filed as inhibitors; 230,000 tested, 1.6% active; active means well fitted inhibition curve with a large enough effect, not every such curve was filed as active; inconclusive means small, poorly fitted or top-dose-only effect, or another doubt; inactive means no such curve, though single readings can be large or run the other way; further: nearly all actives have a fitted effect of over 50% in size
Target sequence (B2RXH2 1-337 limits assumed): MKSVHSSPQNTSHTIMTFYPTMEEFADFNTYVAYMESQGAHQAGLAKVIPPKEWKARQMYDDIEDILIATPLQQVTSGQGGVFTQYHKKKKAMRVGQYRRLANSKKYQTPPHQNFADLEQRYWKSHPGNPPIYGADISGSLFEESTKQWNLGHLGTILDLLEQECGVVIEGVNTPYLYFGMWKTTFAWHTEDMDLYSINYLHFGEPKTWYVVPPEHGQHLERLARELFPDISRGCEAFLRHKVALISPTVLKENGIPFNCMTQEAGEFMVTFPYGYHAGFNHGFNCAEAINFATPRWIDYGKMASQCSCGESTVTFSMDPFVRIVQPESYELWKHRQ
Tau fibril ThT: inhibitors of human tau fibril formation, thioflavin T binding. 270,000 tested, 2.1% active. AID 1460. recombinant tau K18 P301L, heparin-induced fibrillization, ThT fluorescence. Potency, µM (series often up to 57.4 µM), hits mostly inhibitors; further: nearly all actives have a fitted effect of over 55% in size
Target sequence (P10636 561-689 P618L limits assumed): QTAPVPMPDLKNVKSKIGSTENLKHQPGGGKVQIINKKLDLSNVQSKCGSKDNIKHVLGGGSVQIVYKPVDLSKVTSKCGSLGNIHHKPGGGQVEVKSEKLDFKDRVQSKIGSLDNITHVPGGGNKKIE
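Heparin-induced fibrillization of the P301L-mutant K18 repeat-domain fragment of human tau was followed by ThT binding in quantitative high-throughput format.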
ALDH1A1 block: ALDH1A1 (human) enzyme inhibition. P00352. Purified ALDH1A1, NADH fluorescence, propionaldehyde substrate. Potency, µM (top dose mostly 75.3 µM), usual class: inhibitors. 220,000 tested, 7.3% active. AID 1030; active means well fitted inhibition curve with a large enough effect, not every such curve was filed as active; inconclusive means small, poorly fitted or top-dose-only effect, or another doubt; inactive means no such curve, though single readings can be large or run the other way
Tau fluor counter: counter-screen for tau fibril formation inhibitors; tau K18 P301L Alexa594 fluorescence, heparin fibrillization; Potency, µM (doses to about 57.7 µM); 280,000 tested, 0.93% active; further: nearly all actives have a fitted effect of over 55% in size
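Human tau K18 P301L (15 uM unlabeled, 0.24 uM Alexa 594-labeled) in 100 mM sodium acetate pH 7 with 20 uM heparin, 6 hr at 37 C. ThT 30 uM added, 1 hr ambient; Alexa 594 FP and total fluorescence read at 555/632 nm.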
HPGD block: inhibitors of human 15-hydroxyprostaglandin dehydrogenase (HPGD); P15428; purified HPGD, NADH fluorescence kinetic, PGE2 substrate; Potency, µM, usual class: inhibitors; 150,000 tested, 4.3% active; AID 894; active means well fitted inhibition curve with a large enough effect, not every such curve was filed as active; inconclusive means small, poorly fitted or top-dose-only effect, or another doubt; inactive means no such curve, though single readings can be large or run the other way
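20 nM HPGD preincubated 15 min at room temperature with compound in 50 mM Tris-HCl pH 8, 0.01% Tween 20. Started with 1 mM NAD+ and 30 uM prostaglandin E2; NADH fluorescence (360/450 nm) read 5 times over 30-s intervals, last minus first.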
Tau fibril FP: tau fibrillization inhibition (FP). P10636. K18 P301L tau heparin fibrillization, Alexa594 FP, 6 h. 280,000 tested, 0.39% active. Potency, µM (highest dose often 57.7 µM), usual class: inhibitors; further: nearly all actives have a fitted effect of over 55% in size
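Steps: dispense K18 P301L tau (15 uM plus 0.24 uM Alexa 594 tracer, final) in pH 7 sodium acetate; add compound; add heparin (20 uM final); incubate 6 hr, 37 C; add ThT (30 uM final); after 1 hr ambient, read FP.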
Numbers stand for hits; . = inactive; ? = inconclusive; / = no result given; [ ] = another dose, or the depositor's remark. In the library only some 9.9% were active in any assay of this set; here they are far more common. Unless noted, the call rests on the fitted dose curve; in most records, active means well fitted curve in the direction sought with a large enough effect; inconclusive means small, poorly fitted or top-dose-only effect, or another doubt; inactive means no such curve, though single readings can be large; an effect the other way counts as inactive or inconclusive.

SMILES	JMJD2E inh	Tau fibril ThT	ALDH1A1 block	Tau fluor counter	HPGD block	Tau fibril FP
O=C(CN1CCN(CC(=O)Nc2ccccc2C(F)(F)F)CC1)Nc1ccccc1F	.	.	25µM	.	.	.
O=C(CCS(=O)(=O)c1cccc2nonc12)NCc1ccc(Cl)cc1	.	.	8.91µM	.	/	.
Cc1occc1C(=O)N/N=C/c1ccccn1	.	.	28.2µM	.	/	.
CCCC(C)c1nnc(NC(=O)C2CCCO2)s1 (stereo not given)	.	?	3.55µM	.	11.2µM	.
Cc1ccc(C)c(Cn2nnc3c(=O)[nH]c(C4CCN(C(=O)c5cccs5)CC4)nc32)c1	.	.	.	.	0.56µM	.
C/C(N)=C(/C#N)C(=O)CSc1nc2scc(-c3ccccc3)c2c(=O)n1C	.	.	5.62µM	?	/	.
COc1ccc(CNC(=O)COC(=O)c2cc(-c3cccs3)nc3ccccc23)cc1OC	?	.	?	?	?	.
CCc1cccc(C)c1NC(=O)C1CCN(S(=O)(=O)Cc2ccccc2)CC1	/	?	/	.	/	.
O=C(NC(=S)N1CCN(C/C=C/c2ccccc2)CC1)c1ccc(Cl)nc1	.	.	18µM	.	/	.
COc1ccc(/C=N\NC(=O)O)cc1	/	/	.[13.5 µM]	/	.	/
NC1=NC(=O)/C(=C/c2cn(Cc3ccccc3)c3ccccc23)S1	.	.	.	.	28.2µM	.
CN(C)C(CNC(=O)c1ccc2c(=O)n(-c3ccccc3F)c(=S)[nH]c2c1)Cc1ccccc1 (stereo not given)	.	.	13µM	.	/	.
CC1=NNC(=O)C1C(c1ccccc1)C1C(=O)NN=C1C (stereo not given)	.	?	32µM	.	/	.
CCC(CC(C)(C)O)C(=O)NNC(=S)Nc1ccccc1 (stereo not given)	.	.	25µM	.	/	.
CCCC(=O)c1ccc2c(c1)OCCO2	.	.	.	.	28.2µM	.
CC1(CC(=O)N/N=C/c2cc([N+](=O)[O-])c(O)cc2O)OCCO1	16µM	?	?	.	/	.
CN(Cc1ccccc1)C(=O)c1oc(=O)c2ccccc2c1-c1ccccc1	.	.	?	.	.	.
CC(=O)c1ccc(NC(=O)CSc2nnc(-c3ccncc3)n2-c2ccccc2)cc1	/	.	/	.	/	.
CC1CC(C)(C)CC2(C1)NC(=S)N(c1ccccc1)N2 (stereo not given)	?	.	16µM	.	.	.
COc1ccccc1[C@H]1C(c2cccc(C)c2)=NN(c2ccccc2)[C@@H]1CO	/	.	?	?	?	?
NC(=O)Cc1nc(-c2ccc(F)cc2)cs1	.	.	/	.	/	.
CC1(C)CC(=O)C(/C=N/c2ccccn2)=C(O)C1	.	.	14.1µM	?	.	?
CC1CCC/C(=C\Nc2ccc(C(=O)O)cc2)C1=O (stereo not given)	.	?	14.1µM	.	/	.
C/C(CC(=O)Nc1ccc2c(c1)OCO2)=N\NC(=O)C(c1ccccc1)c1ccccc1	.	.	3.16µM	.	.	.
CC(C)C[C@@H]1NC(=O)[C@H](Cc2ccc(O)cc2)NC(=O)[C@H](CCC(N)=O)NC(=O)c2cc([N+](=O)[O-])cc(I)c2NCC[C@@H](C(N)=O)NC1=O	.	.	4µM	.	.	.
SMILES	JMJD2E inh	Tau fibril ThT	ALDH1A1 block	Tau fluor counter	HPGD block	Tau fibril FP
Cc1ccc(S(=O)(=O)N(CC(=O)Nc2cccnc2)c2cc(Cl)ccc2C)cc1	/	.	/	?	/	.
Cn1cnnc1SCc1ccc(C(=O)N=Nc2c(O)n(Cc3ccc(Cl)cc3)c3ccccc23)cc1	.	?	?	.	.	.
Cc1ccc2[nH]c(=O)c(C(c3nnnn3CC3CCCO3)N3CCc4ccccc4C3)cc2c1 (stereo not given)	?	32µM	?	.	?	?
Cc1c(Cl)cccc1NC(=O)CSc1ccc(-c2ccccn2)nn1	/	.	/	.	/	.
Cn1c(=O)c2c(nc(CN3CCC(C(N)=O)CC3)n2Cc2c(Cl)cccc2Cl)n(C)c1=O	.	.	14µM	.	.	.
O=C(NC1CCCCC1)C(c1cccnc1)N(CCc1ccccc1)C(=O)Cc1cccs1 (stereo not given)	.	.	.	.	.	.
COc1ccc(N(C)C(=O)CCS(=O)(=O)c2cccc3nonc23)c(OC)c1	.	.	12.6µM	.	.	.
N#C/C(=C\c1ccc(O)cc1)c1nc2ccccc2o1	.	?	/	?	/	.
CCOC(=O)c1c(C)[nH]c(C)c1S(=O)(=O)N1CCCC(C(=O)NCc2ccc(N(C)C)cc2)C1 (stereo not given)	/	.	/	.	/	?
C=CCN1CCc2c(cc(O)c(O)c2Cl)C(c2cccc(C)c2)C1 (stereo not given)	14µM	.	.	.	.	.
CCOCc1[nH]c(=S)[nH]c(=O)c1Cc1ccc(OC(C)C)cc1	.	.	13µM	.	/	.
O=C(Nc1ccccc1Cl)c1ccccc1	.	.	.	.	/	.
C=CCNC(=S)N(CC=C)C1CCS(=O)(=O)C1 (stereo not given)	.	.	.	.	.	.
O=c1/c(=C\c2cccnc2)sc2nc3ccccc3n12	.	?	.	.	.	.
C/C(=C\c1ccco1)C1C(C#N)=C(N)OC2=C1C(=O)CC(C)(C)C2 (stereo not given)	.	.	12.6µM	.	.	.
O=C(COC(=O)CCc1c[nH]c2ccccc12)NC(c1ccccc1)c1ccccc1	.	.	.	14µM[quencher]	.	?
Cc1cc(C)c2sc(NNC(=O)c3ccc(S(=O)(=O)N4CCc5ccccc5C4)cc3)nc2c1	12.6µM	.	.	?	.	.
O/N=C1/CCCSc2ccccc21	.	.	.	.	11.2µM	.
O=C1CC(SCCc2nc3ccccc3[nH]2)C(=O)N1c1ccc(Cl)cc1 (stereo not given)	.	?	?	.	.	?
CN(C)CCC(=O)c1ccc2c(c1)OCO2	.	?	0.0224µM	.	.	?
Cc1cc(C(=O)N2CCCCCC2)cs1	.	.	.	.	0.45µM	.
COc1ccc(C(=O)Nc2cc(C(F)(F)F)ccc2Cl)cc1OC	.	?	.	.	.	.
CC(=O)Nc1ccccc1C=C1c2ccccc2-c2ccccc21	/	/	.[13.5 µM]	/	.	/
Cc1ccc(C(C)C)c(OCc2ccc(C(=O)N/N=C/c3ccc(O)c(O)c3)cc2)c1	.	.	.	.	?	.
O=C(Nc1ccc(C(F)(F)F)cc1)C1CCN(c2cnccn2)CC1	/	?	/	.	/	.
SMILES	JMJD2E inh	Tau fibril ThT	ALDH1A1 block	Tau fluor counter	HPGD block	Tau fibril FP
CCCC(=O)Nc1sc(C)c(C)c1C#N	.	.	?	.	/	.
Cc1ccc(SC(CC(=O)c2ccc(C)cc2)C(=O)O)cc1 (stereo not given)	.	?	0.126µM	.	.	.
Cn1c(=O)c2c(nc(CN3CCCCC3)n2CCc2ccccc2)n(C)c1=O	.	.	?	.	.	.
COc1ccc(/C=N/OCC(=O)N=Nc2c(O)[nH]c3ccc(Br)cc23)cc1OC	.	17.8µM	.	?	.	?
NC(=O)CSc1ncc2c(n1)-c1ccccc1N(Cc1ccc(Cl)cc1)S2(=O)=O	/	.	/	.	/	.
Cc1cccc(NC(=S)N(CCCN2CCOCC2)Cc2cn(C)c3ccccc23)c1	.	.	?	.	.	.
Cc1ccc(S(=O)(=O)N(C)C)cc1NC(=O)CCc1ccccc1	.	.	4.47µM	.	/	.
CC(C)C[C@H](NC(=O)c1nc[nH]c1C(=O)N[C@@H](CC(C)C)C(=O)OC(C)(C)C)C(=O)OC(C)(C)C	.	.	/	.	/	.

Screening results (PubChem)
